This is an account of results in PubChem BioAssay (NCI).

A short description of test [1]: NCI Yeast Anticancer Drug Screen. Data for the rad50 strain (AID 155).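 Further: 0% = growth of vehicle-only cultures of the same strain.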 The settings on record: S. cerevisiae rad50 strain growth inhibition, stronger effect = higher value; at 50.0 µM unless noted. In a few lines: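 Cells are treated with compound, grown, and their growth is then scored against vehicle-only cultures of the same repair-deficient yeast strain.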
Test [2] can be described thus: NCI Yeast Anticancer Drug Screen. Data for the mec2-1 strain (AID 157). The settings on record: S. cerevisiae mec2-1 strain, stronger effect = higher value; at 50.0 µM unless noted. In a few lines: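 Cells of the genetically defined mec2-1 yeast strain are incubated with test compound. Inhibition of growth is calculated against vehicle-treated controls.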
The nature of test [3]: NCI Yeast Anticancer Drug Screen. Data for the sgs1 mgt1 strain (AID 161).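 Further: 0% = growth of cultures given vehicle only.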 The settings on record: S. cerevisiae sgs1 mgt1 strain, stronger effect = higher value; at 50.0 µM unless noted. The procedure, abridged: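 Mutant yeast exposed to compound; growth scored against vehicle-only wells.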
The nature of test [4]: NCI Yeast Anticancer Drug Screen. Data for the cln2 rad14 strain (AID 165).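 Further: 0% = growth equal to vehicle treated cultures.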 The settings on record: S. cerevisiae cln2 rad14 strain, stronger effect = higher value; at 50.0 µM unless noted. In a few lines: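 The screen exposed genetically defined yeast (cln2 rad14) to test compounds and scored growth inhibition relative to vehicle-treated controls.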
The nature of test [5]: NCI Yeast Anticancer Drug Screen. Data for the bub3 strain (AID 167). The settings on record: S. cerevisiae bub3 mutant strain, stronger effect = higher value; at 50.0 µM unless noted. In a few lines:
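Part of a panel of yeast mutants defective in DNA damage repair or cell cycle regulation. Each strain is grown with compound, and inhibition is calculated relative to solvent-treated cultures.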

Test [6] in a line: NCI Yeast Anticancer Drug Screen. Data for the mlh1 rad18 strain (AID 175). The settings on record: S. cerevisiae mlh1 rad18 strain growth inhibition, stronger effect = higher value; at 50.0 µM unless noted. The procedure, abridged: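 Compound-treated yeast growth, normalised to vehicle controls. Strain bears defined DNA repair mutations.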

SMILES strings stand for the structures. Several values for one entry are separate records, joined by “and”; a condition that tells them apart may be missing. Equal values may be shown once. Compounds without any hit were thinned out: in the full panel of roughly 79,000, 15% have a hit. A number with no mark means an inactive call. Activity calls are given as the source filed them. No stated cut-off is given here; in the data, active means growth inhibition above about 70%; inactive means the rest.

Take `Oc1ccc(-c2c3ccccc3c(-c3ccc(O)cc3)c3ccccc23)cc1`: the growth inhibition in test [1] was -0.85%; in test [2], -9.6%; in test [3], -31.6%; in test [4], -7.2%; in test [5], -9.15%; in test [6] it was 1.15%.

For the compound `OC(c1ccccc1)(c1ccccc1)C1/C(=C/c2ccccc2)C1Cc1ccccc1` (stereo not given), the growth inhibition in test [1] is 4.85%; in test [2], 2.4%; in test [3] it was -7.9%; in test [4], -8.1%; in test [5] it was -3.75%; in test [6], 3%.

As to `CC(C)(O)C(=O)O`, the growth inhibition in test [1] was -6% and -19%; in test [2], 6.1% and -1.45%; in test [3], -8.2% and -10.8%; in test [4], 2.05% and -32.8%; in test [5], 7.25% and -3.95%; in test [6], 6.6% and -4.6%.

Take `CN(C)c1ccccc1C(=O)N/N=C\c1ccc(-c2ccccc2)cc1`: the growth inhibition in test [1] was 7.05%; in test [2], 4.95%; in test [3] it was 0.6%; in test [4], 12.3%; in test [5], 0.35%; in test [6] it was 19.6%.

On to `COc1ccccc1CN1CCCN(Cc2ccccc2OC)C1c1cccc(F)c1`, for which the growth inhibition in test [1] was 0.75%; in test [2], 9.9%; in test [3] it was 0.65%; in test [4] it was 16.4%; in test [5] it was 6.65%; in test [6], 17.8%.

In the case of `COC(=O)C(Br)C(CCCN1C(=O)c2ccccc2C1=O)OC` (stereo not given), the growth inhibition in test [1] is 27.5%; in test [2] it was 7.55%; in test [3], 45.9%; in test [4], 8.5%; in test [5] it was 39.9%; in test [6] it was 19.1%.

`CCCCCCn1ncc2c(N)ncnc21`: the growth inhibition is 10.4% in test [1]; 6.85% in test [2]; -1.3% in test [3]; -4% in test [4]; 29.8% in test [5]; -1.3% in test [6].

With `CS(=O)(=O)OCCN(CCOS(C)(=O)=O)c1ccc([N+](=O)[O-])cc1[N+](=O)[O-]`, the growth inhibition is 22.6% in test [1]; -5.8% in test [2]; -0.2% in test [3]; 24.8% in test [4]; -3.95% in test [5]; 13.6% in test [6].

For the compound `Cc1ccc(S(=O)(=O)NC(=O)NNc2ccc(F)cc2)cc1`, the growth inhibition is 2.5% in test [1]; 2.15% in test [2]; 1.65% in test [3]; 17.9% in test [4]; -12.1% in test [5]; 42.5% in test [6].

On to `CCOc1ccc(N=Nc2c(N)nc(N)[nH]c2=O)cc1`, for which the growth inhibition in test [1] is 26.3%; in test [2], 23.6%; in test [3], 17.4%; in test [4], 19.9%; in test [5], -1.25%; in test [6] it was 24.1%.

Take `COc1ccc(C)cc1S(=O)(=O)c1ccc(Cl)cc1[N+](=O)[O-]`: the growth inhibition is -2.55% in test [1]; -11.1% in test [2]; 2% in test [3]; -12.7% in test [4]; 2.25% in test [5]; -25.1% in test [6].

As to `C/C(=C\c1ccc(N(C)C)cc1)c1ccncc1`, the growth inhibition is 63.3% in test [1]; 38.9% in test [2]; 68.5% in test [3]; 34.8% in test [4]; 86.7% (active) in test [5]; 48.2% in test [6].

Regarding `CCOC(=O)Cn1cncc1C`, the growth inhibition was -33.6% in test [1]; -6.6% in test [2]; -13.5% in test [3]; -73.6% in test [4]; -3.4% in test [5]; -7.1% in test [6].

On to `C[N+]1(C)N=C([O-])N(c2ccccc2Cl)C1=O`, for which the growth inhibition is 21.4% in test [1]; -27.4% in test [2]; -6.6% in test [3]; -37.5% in test [4]; 1.15% in test [5]; 18.1% in test [6].

Turning to `COc1cccc2cc3c(cc12)C(=O)C(C)=C(C)C3=O`, the growth inhibition in test [1] is -1.65%; in test [2] it was -3.6%; in test [3], -3.45%; in test [4] it was -9.25%; in test [5] it was 6.8%; in test [6], 2.55%.

For `CCCCCC(=O)OCCSCCOC(=O)CCCCC`, the growth inhibition was 4.55% in test [1]; 1.3% in test [2]; -5.85% in test [3]; -39.1% in test [4]; 10.8% in test [5]; 0.2% in test [6].

`Cc1ccc2c(-c3cccc4ccccc34)c3ccccc3cc2c1`: the growth inhibition in test [1] was 5.45%; in test [2], 9.65%; in test [3], -12%; in test [4], -8.4%; in test [5] it was 8.95%; in test [6], -7.75%.

For `Cc1nc2cccc3ccc4c5ccccc5cc1c4c32`, the growth inhibition in test [1] is 70% (active); in test [2], 15.2%; in test [3], -25%; in test [4], 0.9%; in test [5], 21.6%; in test [6], 49.3%.

In the case of `OC1c2ccccc2C2c3ccccc3C1C2Cl` (stereo not given), the growth inhibition is 43.8% in test [1]; 5.9% in test [2]; 25.8% in test [3]; 35.3% in test [4]; -5.7% in test [5]; 39.8% in test [6].

With `CC(CC(=O)c1ccccc1)[N+](=O)[O-]` (stereo not given), the growth inhibition in test [1] was -10.6%; in test [2], -6.35%; in test [3], -3.3%; in test [4], -12.6%; in test [5], -7.85%; in test [6] it was 15.8%.
